EPAC2 antagonist: blocks human EPAC2 exchange factor. Q8WZA2. EPAC2 GEF exchange of Rap1B-BODIPY-GDP, fluorescence. Potency, µM (doses to about 114 µM), without a hit: at the highest dose activity, negative = inhibition, hits mostly inhibitors. 360,000 compounds, 0.18% hits; also: % is scaled to controls: 0 for no effect and ±100 for the full control effect; nearly all actives have a fitted effect of over 45% in size
EPAC1 antagonist: blocks human EPAC1 exchange factor; EPAC1 GEF assay, Rap1b-BODIPY-GDP exchange fluorescence; O95398; Potency, µM (series often up to 115 µM), for inactives: at the top dose activity change, negative = inhibition, actives largely listed as inhibitors; 360,000 compounds, 0.14% hits;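 also: plate controls were vehicle for no effect and positive control for full effect; nearly all actives have a fitted effect of over 50% in size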
USP1 inh: blocks the human USP1/UAF1 deubiquitinase complex; O94782; recombinant USP1/UAF1, Ub-Rhodamine cleavage fluorescence; Potency, µM (doses to about 57.1 µM), without a hit: at the top dose activity change, negative = inhibition, hits mostly inhibitors; 390,000 compounds, 0.23% hits; also: % is scaled to controls: 0 for no effect and ±100 for the full control effect; nearly all actives have a fitted effect of over 60% in size
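In this screen, compounds sit with the deubiquitinase complex (1nM) for 15 min at room temperature before Ub-Rho is added at 150nM final. Fluorescence rise is then followed for 6 reads every 60 seconds.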
EPAC2 agonist: agonists of human EPAC2 (RAPGEF4). AID 720711. EPAC2 activation, biochemical qHTS; response scale: 100% = 6.5 mM cAMP response. Q8WZA2. 360,000 compounds, 0.079% hits. Potency, µM (series often up to 154 µM), for inactives: at the highest dose activation, usual class: activators; also: nearly all actives have a fitted effect of over 50% in size
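Compounds were added across a concentration range to EPAC2 (100 nM), RAP1B-BODIPY-GDP (250 nM) and GDP (50 uM). After 5 min at room temperature, fluorescence was recorded at 5-min intervals for 30 min.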
VDR inhibitor: blocks the human vitamin D receptor. 400,000 compounds, 0.93% hits. Potency, µM, for the others: max response, negative = inhibition, most hits filed as inhibitors. VDR-SRC2-3 peptide fluorescence polarization, 2 h. P11473; also: % is scaled to controls: 0 for no effect and ±100 for the full control effect
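Signal is fluorescence polarization, reporting how far test compounds block the interaction of VDR with the SRC2-3 coregulator peptide after a 2 h room-temperature incubation.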
EPAC1 agonist: agonists of human EPAC1; O95398; EPAC1 agonist qHTS, biochemical assay; response scale: 100% = response to 6.5 mM cAMP; Potency, µM (doses to about 154 µM), for inactives: at the highest dose activation, actives largely listed as activators; 360,000 compounds, 0.073% hits; also: nearly all actives have a fitted effect of over 60% in size
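Multi-concentration qHTS readout: loss of Rap1B-bound BODIPY-GDP fluorescence driven by 100 nM EPAC1 with excess GDP (50 uM), monitored kinetically at room temperature; agonist response expressed relative to 6.5 mM cAMP.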
The depositor's hits bear a star; i = inactive; u = inconclusive; x = no result given; ! = not confirmed by another sample. The list is not random: actives were taken first. Their share in the collection is about 1.2%. Calls follow the shape of the dose curve; as a rule, active = well fitted curve in the direction sought with a large enough effect; inconclusive = small, poorly fitted or top-dose-only effect, or another doubt; inactive = no such curve, though single readings can be large; an effect the other way counts as inactive or inconclusive. Potency is read from the fitted curve at half-maximal effect.

SMILES	EPAC2 antagonist	EPAC1 antagonist	USP1 inh	EPAC2 agonist	VDR inhibitor	EPAC1 agonist
CCCCCc1ccc(C)cc1O	x	x	x	x	7%	x
Cn1c(=O)c2c(SCC(=O)NCc3ccco3)nc(-c3ccccc3Cl)nc2n(C)c1=O	4%	6%	-23%	3%	-7%	3%
CCS(=O)(=O)N1CCc2cc(C(=O)N3CCN(c4cccc(C(F)(F)F)c4)CC3)ccc21	x	x	-22%	x	10%	x
O=C1C=C(N2CCOCC2)c2ccccc2C1=O	u	10µM*	3.2µM*	22%	u	3%
CCN(CC)c1ccc(NC(=O)Nc2ccc(C(C)=O)cc2)cc1	0%	-7%	-6%	10%	-13%	-3%
O=C1/C(=C/C=C/c2ccco2)SC(=S)N1NS(=O)(=O)c1ccccc1	u	100µM*	u	-1%	-19%	6%
CN(CC(=O)Nc1ccc(F)cc1)C(=O)COC(=O)C1CCN(c2ccc(C(F)(F)F)cn2)CC1	-17%	-16%	-23%	0%	-5%	100µM*
S=P(N1CC1)(N1CC1)N1CC1	8%	6%	-26%	0%	89µM*!	-12%
CSCC[C@H](NC(=O)[C@@H](NC(=O)[C@H](CCC(=O)O)NC(=O)[C@H](CCSC)NC(=O)[C@H](CC(N)=O)NC(=O)[C@H](CCC(=O)O)NC(=O)[C@H](CC(N)=O)NC(=O)[C@H](CO)NC(=O)[C@H](C)N)[C@@H](C)O)C(=O)O	x	x	x	x	-9%	x
COc1ccc(C(C[N+](=O)[O-])c2c(C)cc3ccccn23)cc1 (stereo unspecified)	u	-16%	-21%	27%	7%	3%
COc1ccccc1-c1cncnc1Nc1ccccc1	x	x	x	x	28µM*	x
COc1cc(/C=C2/C(=O)NN(c3ccc(F)cc3)C2=O)cc(Cl)c1O	-25%	-29%	u	3%	u	8%
Cc1ccc2nc(Cl)c3cc(C(=O)NC4CCC(C)CC4)sc3c2c1 (stereo unspecified)	x	x	-9%	x	-16%	x
CC1(C)C(O)C=C[C@@]2(C)C1CC(=O)O[C@@]1(C)C3=CC(=O)OC(c4ccoc4)[C@]3(C)CCC21 (stereo partly specified)	x	x	x	x	45µM*	x
CC(=O)c1cccc(NC(=O)c2noc3c2CSc2ccccc2-3)c1	x	x	-2%	x	9%	x
O=C1C=C(Nc2ccccc2C(=O)O)c2ccccc2C1=O	u	-11%	7.9µM*	-1%	u	-8%
Cc1cc(C)n2nc(/C(C#N)=C/c3ccccn3)c(C#N)c2n1	5%	-5%	-13%	15%	20µM*	8%
CN1C(=CC=C2C=C(I)C(=O)C(I)=C2)C(C)(C)c2ccccc21	21%	-9%	-22%	1%	6%	10%
O=C(CCN1CCCC1Cc1ccccc1)c1ccc2c(c1)OCCO2 (stereo unspecified)	18%	17%	-17%	-4%	35µM*	-1%
O=C(c1ccco1)N1N=C2CCCCCC2C1(O)C(F)(F)F (stereo unspecified)	79µM*	6%	-29%	3%	-11%	9%
CN1/C(=C\C=C2/C(=O)Oc3ccccc3C2=O)C(C)(C)c2ccccc21	i	i	u	79µM*	-10%	79µM*
Cc1ccc2nc(NC(=O)CSc3cc(C)[nH]c(=O)n3)sc2c1	x	x	-27%	x	2%	x
O=C(/C=C/c1ccccc1)CC(O)(c1ccccc1)C(F)(F)F (stereo unspecified)	-12%	-1%	u	20%	-88%	27%
O=C(Cc1ccc(Cl)cc1Cl)Nc1cccc(S(=O)(=O)Nc2ccccc2F)c1	-11%	-23%	-3%	-5%	u	-22%
Cc1cc(C)cc(Nc2cc(=O)n(C3CCCCC3)c(=O)[nH]2)c1	-3%	-10%	-3%	-9%	1%	-10%
SMILES	EPAC2 antagonist	EPAC1 antagonist	USP1 inh	EPAC2 agonist	VDR inhibitor	EPAC1 agonist
CC(N)(C(=O)O)c1ccc(S(=O)(=O)O)cc1 (stereo unspecified)	x	x	x	x	9%	x
Cc1ccc(N2CSC3=C(C#N)C(c4cccs4)CC(=O)N3C2)cc1 (stereo unspecified)	1%	-22%	-23%	-2%	79µM*	-7%
Cc1ccc(NS(=O)(=O)c2ccc(C(=O)N3CC(C)CC(C)C3)cc2)cc1 (stereo unspecified)	-18%	-12%	-27%	4%	-9%	100µM*
COc1ccc(S(=O)(=O)N(C(C)=O)c2ccc3oc(=O)sc3c2)cc1	6%	3%	-9%	2%	79µM*	3%
CCn1c(CN2CCN(c3cccc(Cl)c3)CC2)nc2c1c(=O)[nH]c(=O)n2C	x	x	-8%	x	-3%	x
Cc1cc(C)c2nc(C(F)(F)F)nc(N3CC(C)OC(C)C3)c2c1 (stereo unspecified)	10µM*	-9%	-10%	-2%	-2%	2%
CC(C)=CCC1=C(OCC(=O)O)C(=O)c2ccccc2C1=O	u	u	10µM*	23%	u	2%
Cc1ccc(CNC(=O)Cn2cc(S(=O)(=O)Cc3ccccc3F)c3ccccc32)cc1	x	x	-15%	x	9%	x
CC1(C)OC(=O)C2(Cc3cc([N+](=O)[O-])ccc3N3CCCCCC32)C(=O)O1 (stereo unspecified)	x	x	x	x	-7%	x
COc1cc2cc(Oc3ccc4ccc(=O)oc4c3)c(=O)oc2cc1O	10%	50µM*	5%	1%	2%	79µM*
O=C1C(Nc2ccccc2)=C/C(=N/S(=O)(=O)c2cccs2)c2ccccc21	-32%	-3%	2.5µM*	11%	-14%	-3%
COc1cccc(Cn2c(=O)c(-c3ccc(Cl)cc3)nc3cnc(OC)nc32)c1	x	x	x	x	0%	x
Cc1cc(C)c2nc(N3C(=O)C(O)=C(C(=O)c4ccco4)C3c3ccco3)sc2c1 (stereo unspecified)	-7%	50µM*	-10%	5%	u	-12%
Cc1ccc(N=Cc2nc(-c3ccco3)oc2O)cc1	-2%	-11%	u	20%	21%	18%
CNC(=O)C1(C(F)(F)F)CC(CCCO)CCCO1 (stereo unspecified)	x	x	x	x	-14%	x
C=CCn1c(=O)/c(=C/c2ccc(C)o2)s/c1=C(/C#N)C(=O)c1ccccc1	58%	4%	u	100µM*	58%	7%
CCOC(=O)c1c(CSc2ccccc2)n(C)c2cc(Br)c(OC)c(O)c12	-6%	4%	-24%	8%	3%	11%
CCc1c(C(=O)NCCc2ccc(N3CCCCC3)cc2)[nH]c2ccc(Cl)cc12	x	x	x	x	-2%	x
COc1cc(/C=C/C(=O)c2ccc(C)cc2)ccc1OCC#N	-10%	-24%	-21%	9%	50µM*	9%
COc1ccc(NC(=S)NNc2ccc([N+](=O)[O-])cc2S(=O)(=O)Nc2ccc(C)cc2C)cc1	-1%	-28%	-23%	5%	45µM*	-6%

Source: PubChem BioAssay (National Center for Advancing Translational Sciences (NCATS))
